Data as given in PubChem BioAssay AID652197 (Broad Institute, 2013).
Values joined by “and” are separate entries in the source; they are usually repeats but may differ in a detail not shown here. Equal values may be shown once. Screen size: about 340,000 compounds; about 500 (0.15%) were called active.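 The calls were made as follows: active = mean replicate inhibition of at least 30%, or all replicates individually reaching that 30% level; inactive = mean below 30% and not every replicate reaching it.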 Shown is part of a subset that was picked to be rich in actives.

What follows are compounds tested against Endoplasmic reticulum aminopeptidase 1 (Homo sapiens) (UniProt Q9NZ08) (assay: inhibition of ERAP1 peptide trimming enzyme – biochemical, single point, plate reader, primary screen (AID 652197;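 also: 0% = neutral control wells and 100% = L-leucinethiol positive control wells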)). Conditions: recombinant ERAP1, Leu-AMC fluorescence, 60 min; at 10.7 µM; active compounds read high.
Endoplasmic reticulum aminopeptidase 1 (Homo sapiens), sequence (Q9NZ08 whole entry, looked up): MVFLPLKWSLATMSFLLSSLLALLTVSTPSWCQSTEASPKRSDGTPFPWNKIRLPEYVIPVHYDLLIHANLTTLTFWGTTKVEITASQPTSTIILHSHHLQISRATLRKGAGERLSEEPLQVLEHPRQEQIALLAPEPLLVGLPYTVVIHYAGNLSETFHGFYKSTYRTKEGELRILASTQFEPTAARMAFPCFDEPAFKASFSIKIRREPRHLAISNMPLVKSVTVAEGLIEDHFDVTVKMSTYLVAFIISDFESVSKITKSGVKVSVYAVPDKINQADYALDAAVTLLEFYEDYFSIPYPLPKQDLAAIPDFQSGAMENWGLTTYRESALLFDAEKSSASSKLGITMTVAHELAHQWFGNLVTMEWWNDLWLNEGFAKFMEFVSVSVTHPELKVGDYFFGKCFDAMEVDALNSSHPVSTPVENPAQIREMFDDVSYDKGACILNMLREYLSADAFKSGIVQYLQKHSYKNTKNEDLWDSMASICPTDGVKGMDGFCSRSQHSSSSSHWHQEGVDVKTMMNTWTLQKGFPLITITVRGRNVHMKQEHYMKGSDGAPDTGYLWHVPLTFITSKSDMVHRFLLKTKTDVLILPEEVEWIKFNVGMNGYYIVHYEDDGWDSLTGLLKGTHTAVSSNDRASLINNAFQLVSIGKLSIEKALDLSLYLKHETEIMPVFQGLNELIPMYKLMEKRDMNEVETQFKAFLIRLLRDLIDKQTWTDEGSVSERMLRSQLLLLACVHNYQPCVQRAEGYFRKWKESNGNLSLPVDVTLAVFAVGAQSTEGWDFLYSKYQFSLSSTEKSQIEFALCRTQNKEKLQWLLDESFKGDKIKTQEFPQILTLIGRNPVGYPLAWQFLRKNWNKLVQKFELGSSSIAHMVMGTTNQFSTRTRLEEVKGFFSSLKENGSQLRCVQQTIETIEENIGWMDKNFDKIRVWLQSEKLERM

inhibition, active:
Cc1cccn2c(=O)c3cc(C(=O)NCCN4CCOCC4)c(=N)n(Cc4cccnc4)c3nc12 54.5%
Cc1c(C)c2c(OCC(=O)N[C@@H](C(=O)O)c3ccccc3)cc3c(c2oc1=O)CCC(C)(C)O3 31.7%
COc1ccc(CCOC(=O)CNC(=O)c2ccc(Cl)cc2Cl)cc1 37.4%
Cc1cc2c(nc1C)CCCN2C 56.4%

inhibition, inactive:
C/C=C/c1ccc2c(c1)O[C@H](CN(C)Cc1cccc(F)c1)[C@H](C)CN([C@H](C)CO)S2(=O)=O 3.38%
O=C(C[C@H]1CC[C@H]2[C@@H](COC[C@@H](O)CN2CC2CCCC2)O1)NCC1CC1 -1.66%
O=C(Nc1ccccc1F)N1CC(=O)N2[C@H](C1)[C@@H](c1ccc(C#CC3CC3)cc1)[C@@H]2CO -0.691%
Cc1nnc(Sc2nc3c(c(=O)[nH]c(=O)n3C)n2Cc2ccccc2)s1 -0.766%
C[C@@H]1CN([C@@H](C)CO)C(=O)c2c(c3ccccc3n2C)-c2ccccc2CO[C@@H]1CN(C)Cc1ccc2c(c1)OCCN2C 2.84%
CCC(=O)N1[C@H](C(=O)NC2CCC2)[C@@H](CO)[C@@H]2Cn3c(cccc3=O)[C@@H]21 -1.13%
Cc1ccc(S(=O)(=O)Nc2ccc3c(c2)C(=O)N([C@@H](C)CO)C[C@@H](C)[C@H](CN(C)C(=O)NC(C)C)OCCCC[C@H](C)O3)cc1 -4.09%
C[C@@H]1CN([C@H](C)CO)C(=O)c2cc(NS(C)(=O)=O)ccc2O[C@H]1CN(C)C(=O)Nc1cccc2ccccc12 0.237%
Cc1ccccc1NC(=O)Cc1nc(COC(=O)CNC(=O)c2ccc(Cl)cc2Cl)cs1 -1.49%
CCCN1C[C@H](C)[C@@H](OC)CN(C)C(=O)c2ccc(NC(=O)c3cnccn3)cc2OC[C@H]1C 4.52%
C/C=C/c1ccc2c(c1)[C@H]1[C@H](CCN1S(=O)(=O)c1cn(C)cn1)[C@H](CO)N2 -3.06%
C#Cc1ccc([C@H]2C=C(C(=O)O)O[C@@H](OCC)[C@@H]2CCCO)cc1 -6.5%
C[C@@H]1CN([C@@H](C)CO)C(=O)c2cc(NC(=O)Nc3ccc(F)cc3)ccc2O[C@H]1CN(C)CC1CCCCC1 -0.385%
O=C(C[C@H]1C=C[C@H](NC(=O)Nc2cc(F)ccc2F)[C@@H](CO)O1)NCc1ccccn1 -1.22%
CO[C@@H]1CC[C@@H]2CCOc3c(C#N)cccc3C(=O)N(C)C[C@H](C)C(=O)N(C)C[C@H]1O2 0.999%
COc1ccc(S(=O)(=O)Nc2ccc3c(c2)C(=O)N([C@@H](C)CO)C[C@H](C)[C@H](CN(C)S(=O)(=O)c2c(C)noc2C)OCCCC[C@@H](C)O3)cc1 -3.22%
Cc1ccc(CNC(=O)COC(=O)C2CCC2)cc1 1.31%
O=C(CN1C(=O)NC2(CCCCCC2)C1=O)NCc1cccs1 -3.05%
CO[C@@H]1CN(C)C(=O)c2ccc(NC(=O)Nc3c(C)noc3C)cc2OC[C@@H](C)N(C(=O)Nc2cccc(Cl)c2)C[C@H]1C -0.693%
C/C=C/c1ccc(C2[C@H]3CNC[C@@H]2N3C(=O)Nc2cc(F)ccc2F)cc1 (stereo partly drawn) 0.659% and 1.15%
CC(=O)NC[C@H]1[C@@H](c2ccc(C#CC(C)C)cc2)[C@@H](CO)N1Cc1ccccn1 3.95%
C[C@H](CO)N1C[C@H](C)[C@H](CN(C)C(=O)Nc2ccc(C(F)(F)F)cc2)Oc2ccc(NS(=O)(=O)c3cn(C)cn3)cc2CC1=O 2.19%
O=C(O)CSc1ccc(S(=O)(=O)N2CCCC2)cn1 0.672%
O=C(Nc1cccc([N+](=O)[O-])c1)Nn1cnnc1 -4.32%
CC(C)NC(=O)N1[C@H](CO)[C@H](c2ccccc2)C12CN(C(=O)Cc1cccnc1)C2 0.883%
O=C(NC1=CC(=O)c2ccccc2C1=O)c1ccccc1 2.97%
COc1ccc(CC(=O)NCc2nnc(SCC(=O)Nc3nccs3)n2C)cc1 1.32%
Cc1ccc2nc3c(cc(C(=O)NCCc4ccccc4)c(=N)n3CC3CCCO3)c(=O)n2c1 (stereo not drawn) -79.5%
COc1ccc2sc(-c3ccc(N(C)C)cc3)c(C#CCO)c2c1 0.776%
O=C(N[C@H]1C=C[C@@H](CC(=O)N2CCc3ccccc3C2)O[C@@H]1CO)C1CCOCC1 -0.073%
C[C@@H]1CCCCO[C@@H](CN(C)Cc2ccc3c(c2)OCO3)[C@@H](C)CN([C@@H](C)CO)C(=O)c2cc(NC(=O)C3CCCCC3)ccc2O1 -1.88%
C[C@H](NC(=O)[C@@H]1[C@@H](CO)[C@@H]2Cn3c(ccc(-c4cccc(F)c4)c3=O)[C@@H]2N1C)c1ccccc1 5.74%
Cc1nc(N2[C@H](CO)[C@H](c3ccccc3)[C@H]2CNCC2CCC2)sc1C 2.07%
CN(C)C(=O)C[C@H]1C[C@H]2c3cc(NC(=O)Nc4ccc(C(F)(F)F)cc4)ccc3O[C@H]2[C@@H](CO)O1 -0.814%
COC(=O)C[C@H]1C[C@H]2c3cc(NC(=O)Nc4ccccc4F)ccc3O[C@H]2[C@H](CO)O1 -1.68%
CCC(=O)N(CCc1ccccc1)Cc1cc2cc(C)ccc2[nH]c1=O -2.61%
O=C(C[C@@H]1CC[C@H](NC(=O)CN2CCOCC2)[C@@H](CO)O1)NCCc1ccccc1 0.528%
CN1C(=O)c2cc(NC(=O)C3CC3)ccc2OC[C@H]2O[C@H](CC(=O)O)CC[C@H]21 -5.19%
Cc1noc(C)c1S(=O)(=O)Nc1ccc2c(c1)C(=O)N([C@H](C)CO)C[C@H](C)[C@H](CN(C)C(=O)CCC(F)(F)F)OCCCC[C@H](C)O2 0.261%
